# Tested on: LXRa:RXRa (NR concentration 270 nM, RXRa partner concentration 90 nM)
# Assay: PBM binding z-score (relative to random genomic background probes); higher = stronger binding; sequences stand for … in GC…GCGATTGACAGCGTAGAATGAAGG
# Summary of the method: (§1)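 Scanned fluorescence from custom Agilent 4×180K protein-binding microarrays was regression-normalized. Binding z-scores use random background probes as reference. Ligand-free nuclear receptor dimers were incubated on the arrays for 1 h and detected with antibodies against each partner (one per run).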
row,Sequence,PBM binding z-score
1,ACTAGTAGGCCAAGTTTGGGTCACTCAAACAAAG,0.0962
2,ATCTCTAGGTAACAAGTGCAGTGAAAGAGAGGAC,0.181
3,GCATATAGGTAATACAAGGTGAAAGTGCGATTGT,2.52
4,GATACAGGGACAGCTAGAGGCCAGAGTATGGAAA,-0.821
5,AGAATGAGGTTACCCAAGATCAGGGAAACGCTTG,5.76
6,TCTCGGAGGACACGAAAGGTAAGAGCTCGACATC,-0.0644
7,TCTAGTAGATCAAGCAGGTTAAGAAAGCCTGAGT,-0.025
8,GGAACGAGGGCTAAGTTGATAGCATCTGTCGACG,-0.626
9,TTACCAAGGTGAAGGACGTTGATCCCTCTGTAGA,0.584
10,GCTTGTAGATCAAGGTTAAGGAAGACTAAGCTAA,0.428
11,ATCGAGAGGTCGAAGGTGAGTATACCCACCCGAA,2.43
12,TCTGCTAGGTCAACGATGGTCAGCTAATCTGCTA,2.96
13,CCTAGTTGCTCAAGGTCACACACGCTATAGGTAC,4.59
14,TAGCCTAGGTCATTGGGCCTGTATAGTACGCATC,3.47
15,TCTAGTTTGTCACGGAGGTCACACACGACGGGTA,3.54
16,GCATAGAGGTAATACAAGGTGAAAGTCCGATTGT,3.39
17,GCTACCAGGCCATTTGGGTCACTCAATGACGGGC,0.0663
18,CCTAGCATGCCAATCTGGGTCACTCAAGGCTTGA,1.12

# Tested on: LXRa homodimer (NR concentration 270 nM)
# Assay: as above
# Summary of the method: as §1
row,Sequence,PBM binding z-score
1,ATCTCTAGGTAAAGGTAGTTCAGTGAATGCAAAT,0.775
2,ACTTTTAGTTGAGACGAGGGCAACCGATAGGTTG,-0.32
3,TGTTGTAGATCAGCAGGTTAAGAAAGCTGGCCAA,-0.591
4,CACCCTAGGTCAGGGCCAGTATAGGAGGAACGTT,0.74
5,AGAATGAGGTTATTAAGATCTGGGAATTGCGGTC,0.216
6,CGTCCAAGGTCAGAGACGTCAGTGAATGCCGAGT,-0.161
7,ATCTCTCGGTAACAAGTTCAGTGAAAGAGAGGAC,0.428
8,TCTATTAGTTGAAGGGCAACCAACGAGTCCGTTT,0.54
9,TCTATTAGTTGCAGGGCAACCGACGAGTCCGTTT,0.147
10,CAAACTGGGTCACGAAAGGTCAAAGTCGAATGAC,6.63
11,TTCCCAAGGTGAAAGGTCGTTGATGCACGCCTTG,0.848
12,CGTACAAGGTCATAGGAGGTCAGTGAAGACAGAT,5.3
13,CCTAGCAGGCCACTCTGGGTCACTCAAGGCTTGA,0.221
14,AGTCAAAGTTCATCTAGGTAACGTACGATATGCT,5.65
15,CAAACTAGGTCATGAAAGGTCAAAGTCGAATGAC,8.41
16,CGTCCAAGTTCAAGGTAACGTAACAGAAAGCAGC,0.562
17,CAAACTAGGTCGCAGAGGTCAAAGTCCGTGCGTA,5.84
18,CCTATTAGTTGACCATAAGGGCAACGGAAGCTCG,0.454
19,CAAACTAGGTCACGAAAGGACAAAGTCGAATGAC,1.25
20,CCTCTGAGGACAGAAGGTCAGAGCTGTCCGCTTT,0.0206

row,Sequence,PBM binding z-score
1,TCTACTAGTTGAAGGGCAACCGACGAGTCCGTTT,-0.296
2,GCTAGCAGGCCATGTGGGTCACTCAATGACGGGC,-0.643
3,ACTAGTAGGCCAAGTTTGGGTCACTCAAACAAAG,-0.261
4,ATCTCTAGGTAACAAGTGCAGTGAAAGAGAGGAC,-0.0829
5,GCATATAGGTAATACAAGGTGAAAGTGCGATTGT,0.475
6,GATACAGGGACAGCTAGAGGCCAGAGTATGGAAA,-0.464
7,AGAATGAGGTTACCCAAGATCAGGGAAACGCTTG,-0.558
8,TCTCGGAGGACACGAAAGGTAAGAGCTCGACATC,-0.636
9,TCTAGTAGATCAAGCAGGTTAAGAAAGCCTGAGT,-0.279
10,GGAACGAGGGCTAAGTTGATAGCATCTGTCGACG,-0.392
11,TTACCAAGGTGAAGGACGTTGATCCCTCTGTAGA,-0.361
12,GCTTGTAGATCAAGGTTAAGGAAGACTAAGCTAA,-0.182
13,ATCGAGAGGTCGAAGGTGAGTATACCCACCCGAA,-0.396
14,TCTGCTAGGTCAACGATGGTCAGCTAATCTGCTA,-0.225
15,CCTAGTTGCTCAAGGTCACACACGCTATAGGTAC,4.23
16,TAGCCTAGGTCATTGGGCCTGTATAGTACGCATC,0.96
17,TCTAGTTTGTCACGGAGGTCACACACGACGGGTA,2.3
18,GCATAGAGGTAATACAAGGTGAAAGTCCGATTGT,-0.00697
19,GCTACCAGGCCATTTGGGTCACTCAATGACGGGC,-0.549
20,CCTAGCATGCCAATCTGGGTCACTCAAGGCTTGA,-0.371
